TDP1 block: blocks human tyrosyl-DNA phosphodiesterase 1; Q9NUW8; recombinant TDP1, AlphaScreen DNA substrate cleavage; Potency, µM (doses to about 130 µM), for the others: at the highest dose activity change, negative = inhibition, hits mostly inhibitors; 350,000 tested, 0.28% active; AID 485290; further: potency means the concentration at half of the fitted maximal effect; on the % scale 0 is the no-effect control and ±100 the full control effect; nearly all actives have a fitted effect of over 40% in size
Target sequence (Q9NUW8 whole entry, looked up): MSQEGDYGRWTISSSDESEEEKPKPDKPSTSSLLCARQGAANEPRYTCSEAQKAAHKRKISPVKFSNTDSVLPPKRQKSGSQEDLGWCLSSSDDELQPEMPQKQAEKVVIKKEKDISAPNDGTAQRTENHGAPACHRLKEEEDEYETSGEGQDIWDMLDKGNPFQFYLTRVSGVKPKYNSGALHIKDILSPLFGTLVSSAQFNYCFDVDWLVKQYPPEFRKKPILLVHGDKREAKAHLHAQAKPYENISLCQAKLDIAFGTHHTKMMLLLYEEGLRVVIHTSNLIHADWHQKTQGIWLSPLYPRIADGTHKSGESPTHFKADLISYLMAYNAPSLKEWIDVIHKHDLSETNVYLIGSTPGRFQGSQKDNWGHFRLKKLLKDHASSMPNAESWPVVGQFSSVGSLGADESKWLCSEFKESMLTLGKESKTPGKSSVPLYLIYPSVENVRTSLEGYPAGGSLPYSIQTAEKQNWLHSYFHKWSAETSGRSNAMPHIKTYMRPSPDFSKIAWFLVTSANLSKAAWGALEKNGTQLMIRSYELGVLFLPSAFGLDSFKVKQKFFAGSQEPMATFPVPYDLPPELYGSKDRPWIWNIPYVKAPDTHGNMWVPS
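Recombinant human Tdp1 (E. coli-expressed, 1 nM final) preincubated with compounds 15 min at room temperature, then 5'-biotin/3'-phosphotyrosine-FITC DNA substrate (15 nM final) added for 5 min. AlphaScreen beads (10 ug/ml final) added 10 min; cleavage lowers signal.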
TGFb SMAD3 inh: inhibitors of TGF-b signaling | Potency, µM (doses to about 46.1 µM), without a hit: at the top dose activity, negative = inhibition, actives largely listed as inhibitors | 410,000 tested, 1.2% active | HepG2 CAGA-GFP TGF-b/SMAD3 reporter, GFP fluorescence, 18 h; TGF-beta stimulated, 500 pg/mL final; further: potency means the concentration at half of the fitted maximal effect; on the % scale 0 is the no-effect control and ±100 the full control effect; nearly all actives have a fitted effect of over 65% in size
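Using HEPG2 CAGA-GFP reporter cells at 1000 cells/well, we pinned test compounds, stimulated with recombinant TGF-beta (500 pg/mL final) and measured total well GFP after 18 h.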
DT40 TDP1 CPT: DT40-hTDP1 cell growth loss with CPT; chicken DT40 Tdp1-/-;hTDP1 cells + 20 nM CPT, ATP luminescence, 48 h; Potency, µM (top dose mostly 46.2 µM), for inactives: at the top dose activity change, negative = growth inhibition, usual class: inhibitors; 420,000 tested, 12% active; AID 686979; further: potency means the concentration at half of the fitted maximal effect; on the % scale 0 is the no-effect control and ±100 the full control effect; nearly all actives have a fitted effect of over 55% in size
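Chicken DT40 Tdp1-/- cells stably complemented with human TDP1 were seeded at 400 cells/well in medium containing 20 nM camptothecin, exposed to pin-transferred compounds, and grown at 37 °C for at least 48 hr. Viability was read as ATP luminescence.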
TDP1 cell noCPT: qHTS for Inhibitors of human tyrosyl-DNA phosphodiesterase 1 (TDP1): qHTS in cells in absence of CPT; DT40 Tdp1-/- hTDP1 cells, no CPT, ATP luminescence, 48 h; 420,000 tested, 15% active; AID 686978, 2013; Potency, µM (series often up to 46.2 µM), inactives show at the top dose activity change, negative = growth inhibition, hits mostly inhibitors; further: potency means the concentration at half of the fitted maximal effect; on the % scale 0 is the no-effect control and ±100 the full control effect; nearly all actives have a fitted effect of over 55% in size
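Compound effects on proliferation are scored in DT40 Tdp1-/-;hTDP1 cells in the absence of CPT. ATP levels (CellTiter-Glo luminescence) are recorded after a ≥48 hr, 37 °C incubation.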
HepG2 tox: HepG2 cytotoxicity, counter-screen for TGF-b inhibitors. 410,000 tested, 0.76% active. HepG2 CAGA-GFP viability, ATP luminescence, 18 h. Potency, µM (top dose mostly 46.1 µM), for inactives: at the highest dose activity change, negative = cytotoxicity, hits mostly cytotoxic; further: potency means the concentration at half of the fitted maximal effect
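HepG2 CAGA-GFP cells (1000/well, DMEM with 1% FBS) received compound, then TGF-beta at 500 pg/mL final, and were incubated 18 hours at 37 degrees C. Viability was read by CellTiter-Glo luminescence. Media-only wells were set as complete cell-killing and DMSO as no toxicity.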
IL1B secr inh: blocks inflammasome-driven IL-1 beta release; THP-1 LPS/ATP IL-1B secretion, AlphaLISA, 16 h; hits give low values; activity change, % at 57.5 µM; 360,000 tested, 4.7% active; in the data active means activity change below about -50%; inconclusive means mostly about -30% to -49%; further: on the % scale 0 is the no-effect control and ±100 the full control effect
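THP-1 cells pretreated 1 hr with compounds (up to 57.5 uM final), then stimulated with LPS (250 ng/mL final) plus ATP (1.25 mM final); secreted IL-1B measured by AlphaLISA after 16 hr, decreased signal indicating inhibition.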
An asterisk follows results filed as active; ? = inconclusive; nt = no result shown; [ ] = dose if it differs, or a comment. Most compounds without a hit are left out; they make up all but 18% or so of the library. Unless noted, the call rests on the fitted dose curve; in most records, active means well fitted curve in the direction sought with a large enough effect; inconclusive means small, poorly fitted or top-dose-only effect, or another doubt; inactive means no such curve, though single readings can be large; an effect the other way counts as inactive or inconclusive.

SMILES | TDP1 block | TGFb SMAD3 inh | DT40 TDP1 CPT | TDP1 cell noCPT | HepG2 tox | IL1B secr inh
CNc1nc2c(c(=O)n(C)c(=O)n2C)n1Cc1ccccc1 | 4% | 0% | ? | 13µM* | -1% | 2
Cc1cccc(N(Cc2ccccc2)C(=O)c2ccc(S(C)(=O)=O)cc2)c1 | 4% | -2% | 16µM* | ? | -17% | 0
O=C1CS/C(=N/N=C/c2cccs2)N1 | 8% | -4% | 8% | 3% | -1% | 10
CCOC(=O)[C@]12CCCC=C1N(Cc1ccccc1)C(=O)[C@H](CC(=O)NCc1cccs1)C2 | nt | nt | -5% | -26% | nt | -10
Clc1ccc2nc(NCc3ccccc3)c3nncn3c2c1 | 3% | nt | 11% | -11% | 6% | nt
Cc1ccc(-n2c(SCC(=O)O)nc3sc4c(c3c2=O)CC(C)(C)SC4)cc1 | nt | 1% | -1% | 18% | -3% | -13
CCCCc1nc2c(c3c1C[C@H](C)OC3)CN(S(=O)(=O)c1ccccc1C(=O)OC)CC2 | 8%[21 µM] | nt | nt | nt | nt | nt
COc1ccc(OCC(=O)NCC2(N3CCN(C)CC3)CCCCC2)cc1 | -7% | 0% | -2% | -18% | -17% | nt
COc1cc(NC(=O)c2ccc(N3CC4CC(C3)c3cccc(=O)n3C4)c(NC(=O)c3ccncc3)c2)cc(OC)c1OC (stereo unspecified) | 7% | 13% | 4% | 4% | 3% | ?
N#Cc1c(-c2ccc(Cl)cc2)c(C#N)c(=O)n(N)c1N | 7% | -2% | ? | 29µM* | 5% | -1
O=C(NCc1ccccc1)c1onc(CSc2ccccc2)c1C(=O)NCc1ccccc1 | nt | 23% | 16µM* | ? | 6% | -16
O=C(NCC1CCN(Cc2ccc(F)cc2)CC1)C1CCCN(c2ncnc3c2nc2n3CCCCC2)C1 (stereo unspecified) | 4% | 13µM* | ? | ? | -52% | ?
CCN(CC)c1ccc(NC(=O)C2=CCN(S(=O)(=O)c3ccc(F)cc3)CC2)c(C)c1 | 4% | -8% | 18µM* | 18µM* | -17% | 3
COc1ccc(CCNC(=O)c2ccc(S(=O)(=O)N(C)c3ccccc3)cc2)cc1OC | 2% | -18% | ? | 23µM* | 0% | 30
CC(C)(C)OC(=O)NCCCC[C@H](NC(=O)c1[nH]cnc1C(=O)Nc1ccccc1)C(=O)OC(C)(C)C | 11% | ? | 15µM* | 23µM* | -56% | ?
CCOC(=O)CN(Cc1ccccc1)C(C(=O)NC1CCCCC1)c1ccccc1 (stereo unspecified) | 0% | ? | 21µM* | 15µM* | -9% | nt
Cc1cccc(-n2ncc3c(NC(C)C)ncnc32)c1 | -3% | -9% | ? | ? | -12% | -23
CC(C)c1c(C(=O)N2CCCCC2c2cccnc2)cnn1-c1nccc(-c2cccs2)n1 (stereo unspecified) | nt | nt | -11%[9.04 µM] | ? | nt | nt
CCOC(=O)c1cc(-c2ccc(N3CCOCC3)cc2)nn1-c1ccccc1C(=O)O | 1.6µM* | 4% | -11% | -26% | -102% | -19
CCOc1ccccc1C(=O)NC1CCN(CC(=O)Nc2cc(OC)ccc2OC)CC1 | nt | -14% | 21µM* | 16µM* | -22% | 4
COc1ccc(/C=C/C(=O)Nc2cccc(S(=O)(=O)NC3=NCCCCC3)c2)cc1OC | 4% | -7% | 15µM* | 8.2µM* | 6% | -16
Cc1ccc(Nc2c(-c3ccco3)nc3nc(C)cc(C)n23)cc1 | 2% | -3% | ? | ? | 19% | 5
CCOc1ccc(C(=O)Nc2ccc(-n3nncc3-c3ccccc3)cc2)cc1OCC | 10% | -18% | 18µM* | 15µM* | -16% | nt
O=C(O)c1ccc(S(=O)(=O)N(CCc2ccccc2)Cc2ccc(Cl)cc2)cc1 | nt | -10% | -15% | -9% | -17% | 19
CCCC(=O)Nc1c(-c2ccccc2)[nH][nH]c1=O | nt | 7% | -5% | 16% | -34% | 13
SMILES | TDP1 block | TGFb SMAD3 inh | DT40 TDP1 CPT | TDP1 cell noCPT | HepG2 tox | IL1B secr inh
COc1ccc(-c2cc(C(=O)NCCc3ccc(Cl)cc3)[nH]n2)cc1 | 6% | 22% | 1% | 2% | 2% | nt
CCOC(=O)c1c(S(=O)(=O)N2CCCC(C(=O)N3CCN(c4ccc(F)cc4)CC3)C2)c(C)n(C)c1C (stereo unspecified) | 4% | -26% | 23µM* | ? | 1% | nt
Cc1ccc(OCCC(=O)N2CCN(c3ccc(O)cc3)CC2)cc1 | nt | -5% | ? | 16µM* | -23% | 24
CCn1c(-c2ccccc2)c[nH]c1=S | 1% | -1% | -21% | ? | 23% | 11
Cn1c(=O)c2cc(C(=O)N3CCN(c4cccc(C(F)(F)F)c4)CC3)sc2c2ccccc21 | 5% | -4% | ? | 3.7µM* | -26% | nt
CC1(Cc2ccc(Cl)cc2)C(=O)Nc2ccc(-c3ccc(F)c(Cl)c3)cc21 (stereo unspecified) | nt | ? | ? | ? | -95% | -19
CCn1cc(C(=O)OC)c(=O)c2cc(S(=O)(=O)N(C)C3CCCCC3)ccc21 | 0% | 5% | ? | -47% | 6% | -5
CC(=O)c1c(C)[nH]c(C(=O)OCc2ccc(F)cc2Cl)c1C | 9% | -13% | 15µM* | 13µM* | 2% | 26
COc1ccc(CCCN2CCC(CN3C(=S)NC[C@@H]3Cc3ccccc3)CC2)cc1OC | nt | 5% | -1% | -14% | -24% | 5
Cc1cc2c(OCC(CNC(C)(C)C)OC(=O)c3ccccc3)cccc2[nH]1 (stereo unspecified) | 7% | nt | ? | ? | nt | nt
NCC(c1ccc(Cl)cc1Cl)c1c[nH]c2ccccc12 (stereo unspecified) | nt | ? | 18µM* | 23µM* | -152% | -88*
Cc1nn(-c2ccccc2)c2c1N(CC(=O)N1CCN(c3cccc(Cl)c3)CC1)C(=O)CS2 | 7% | -15% | ? | 21µM* | 3% | nt
CCOC(=O)/C=c1\s/c(=C\c2ccc3cc(OC)ccc3c2)c(=O)n1CC(=O)NCc1ccc2c(c1)OCO2 | -8% | 5% | 6.5µM* | 9.2µM* | 6% | 7
COc1ccc(S(=O)(=O)N(C)[C@H]2C[C@H]3c4cc(-c5ccccc5)ccc4CCN3C(=O)[C@H]2[C@H](C)O)cc1 | nt | ? | ? | 21µM* | -28% | -29
CCCCn1cc(S(=O)(=O)c2ccc(C)c(C)c2)c(=O)c2cc(F)c(N3CCCC(C)C3)cc21 (stereo unspecified) | 7% | 24% | ? | ? | 5% | nt

High-throughput results: PubChem BioAssay, National Center for Advancing Translational Sciences (NCATS)
